# Compounds with a hit are over-represented: about 12% of the library has one in this group of screens.
# Shiga toxin inh: Shiga toxin inhibition; actives 9.2% (n = 290,000); Vero cells, Shiga toxin protein synthesis inhibition reporter; AID 2315; inhibition, % at 38.7 µM; in the data active = inhibition mostly above about 28%, no sharp cut-off; inactive = mostly below about 43%; note: 0% is about no effect
# FMDV inh: antivirals against foot and mouth disease virus | FMDV antiviral cell-based qHTS | actives 1.2% (n = 410,000) | AID 1159524 | Potency, µM (series often up to 57.9 µM), for the others: at the highest dose activity change, negative = inhibition, actives largely listed as inhibitors; calls by dose curve; tested in HEK293T cells; note: read-out not given here; potency is the fitted concentration of half-maximal effect; % is set by controls: 0 for no effect and ±100 for the full control effect; nearly all actives have a fitted effect of over 45% in size
# Cycloheximide cs: counter-screen hit for Shiga toxin inhibitors, cycloheximide; cell reporter, cycloheximide protein synthesis inhibition counterscreen; AID 2314; actives 12% (n = 300,000); max response, %; in the data active = max response mostly above about 13%, no sharp cut-off; inactive = mostly below about 14%; note: read at 38.3 µM for the half of the compounds with a filed dose; 0% is about no effect
# Sm TGR inh: S. mansoni TGR enzyme inhibition. purified TGR, DTNB reduction, TNB absorbance 405 nm. Potency, µM (top dose mostly 114 µM), for the others: top-dose activity change, negative = inhibition, usual class: inhibitors. actives 3% (n = 360,000). Q962Y6. AID 485364; active = well fitted inhibition curve with a large enough effect; inconclusive = small, poorly fitted or top-dose-only effect; inactive = no such curve, though single readings can be large or run the other way; note: potency is the fitted concentration of half-maximal effect; % is set by controls: 0 for no effect and ±100 for the full control effect; nearly all actives have a fitted effect of over 60% in size
#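 TGR 20 nM + NADPH 100 uM (dispensed conc.), cpd preinc 15 min RT; start with NADPH (500 uM addition) then DTNB (15 mM addition). Kinetic TNB absorbance, 405 nm filter. Four-parameter Hill fit across titration.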
# An asterisk follows results filed as active; ? = inconclusive; nt = no result shown.
SMILES,Shiga toxin inh,FMDV inh,Cycloheximide cs,Sm TGR inh
CC(C)(C)c1ccc(C(=O)Nc2ccccc2Cl)cc1,50*,17%,19,7%
Cn1ncc(Br)c1C(=O)N/N=C/c1cccc(OC2CSC2)c1,26*,-22%,4,0%
Cc1cccc(Nc2ccc(NCc3ccccc3)nn2)c1,87*,59%,31*,11%
COc1ccc(NC(=O)c2ccc3ncsc3c2)c2ccccc12,17,3%,4,2%
Cc1cccn2c(=O)c3cc(C(=O)NCc4ccc(F)cc4)c(=N)n(CCCN4CCOCC4)c3nc12,nt,4.5µM*,nt,nt
CC(C)c1ccc(S(=O)(=O)N2CCN(CC(=O)c3ccc(O)c(O)c3)CC2)cc1,13,nt,-5,25µM*
CC1CCc2nc(NC(=O)C3COc4ccccc4O3)sc2C1 (stereo not given),11,16µM*,19,6%
O=C(NNC(=S)NCc1ccco1)c1ccc(Cl)s1,-2,14%,-3,-34%
O=C(CSc1nccn1-c1ccccc1)c1ccc(Br)cc1,39*,2%,16*,-29%
CCOC(=O)c1c(C)c(-c2ccccc2)n(CC(=O)Nc2cccc(F)c2)c1C,nt,8%,nt,-9%
O=C1CC(c2nc3ccccc3n2CCC2CCCCC2)CN1c1ccccc1Cl (stereo not given),nt,-25%,nt,0%
CN1C(=O)/C(=C2\SC(N3CCCCCC3)=NC2=O)c2ccccc21,32,47%,20*,1%
COc1ccccc1N1CCN(c2ncnc3c2cnn3-c2cc(Cl)ccc2C)CC1,nt,11µM*,nt,15%
Cn1nnnc1SCCNCc1cc(Br)ccc1OCc1ccccc1Cl,nt,?,nt,23%
CCCCc1nc2cc(C(=O)N3CCNC(=O)C3CC(=O)OC)ccc2o1 (stereo not given),8,1%,15*,31%
COc1cc(/C=N/NC(=O)CC2(C)OCCCO2)ccc1OCc1ccc(Cl)cc1Cl,9,-17%,9,-5%
Cc1ccc(SCc2nc(-c3ccncc3)no2)cc1,66*,-21%,20*,-4%
COCCNC(=O)c1cc2cc3ccc(OC)cc3nc2o1,50,28%,42*,0%
O=C(c1cnccn1)N1CCc2ccccc21,8,19%,13,-12%
CN1CCC(NC(=O)NC2CCCCC2)CC1,4,-16%,1,3%
COc1cccc(NC(=O)Cn2c(=O)n(CCCC(=O)NCc3ccc4c(c3)OCO4)c(=O)c3ccccc32)c1,nt,8%,nt,3%
O=C(Cn1c(=O)c2cccn2c2ccc(F)cc21)N1CCN(c2ccccc2F)CC1,nt,-11%,nt,1%
COc1cccc(Nc2nc3ccccc3n3cnnc23)c1,66,1%,15*,35%
CCOc1ccc(NC(=O)CC2C(=O)N(c3ccc(F)cc3)C(=O)N2Cc2ccc(OC)c(OC)c2)cc1 (stereo not given),nt,-9%,nt,6%
O=C(NCc1ccc2c(c1)CCN2C(=O)c1ccccc1)Nc1cccc(C(F)(F)F)c1,nt,?,nt,-3%
SMILES,Shiga toxin inh,FMDV inh,Cycloheximide cs,Sm TGR inh
CC1CN=C(N(C(=S)Nc2ccccc2)c2cccc(C(F)(F)F)c2)S1 (stereo not given),33,-1%,14*,-25%
O=C(c1cnc(N2CCN(c3ccccn3)CC2)c2ccccc12)N1CCN(c2cccc(Cl)c2)CC1,16,8.9µM*,-1,-4%
Cc1ccc(/C=C/C(=O)OCC(=O)NCCN2C(=O)CSC2=O)o1,10,-13%,-1,25µM*
O=C(c1cn(C2CCCN(Cc3cccc(Oc4ccccc4)c3)C2)nn1)N1CCCC1 (stereo not given),nt,1%,nt,nt
CC(C)CCNC(=O)c1ccc(Cn2c(SCC(=O)NC(C)C)nc3ccccc3c2=O)cc1,nt,-20%,nt,16%
COc1ccc(NC(=O)c2nnn(Cc3nc(-c4cc(Br)ccc4OC)oc3C)c2C)cc1,nt,-30%,nt,-9%
COc1cccc(-c2cc(C(=O)NCCCn3ccnc3)no2)c1,103*,37%,23*,2%
O=C(O)CN1C(=O)/C(=C/c2ccc(N3CCCCC3)o2)SC1=S,-5,?,-1,2.8µM*
Cc1ccccc1Oc1nnc(-c2cccs2)c2ccccc12,-12,0%,0,0%
Cc1cc(C)c(NC(=O)C(C)n2c(=O)cc(-c3ccccc3)c3c(C)nn(C)c32)c(C)c1 (stereo not given),nt,-17%,nt,4%
CC(c1ccon1)N(C)C(=O)CCc1nnc(C2(c3ccc(Cl)cc3)CCC2)o1 (stereo not given),48*,50%,21*,4%
Cc1cc2c(cc1S(=O)(=O)CCC(=O)N1CCCCC1C)OCC(=O)N2 (stereo not given),nt,-17%,nt,-5%
CCC(=O)Nc1ccc(NC(=O)c2c(C)nc3ccccn23)cc1,10,nt,-4,-13%
O=C(OC1CCN(c2ncc(C(F)(F)F)cc2Cl)CC1)c1ccc(Cl)cc1,-6,3%,-1,13%
O=C1OC(NC(=O)c2ccccc2)C(n2cc(CO)nn2)=C1Cl (stereo not given),-3,?,4,0.79µM*
Cc1ccc(OCc2csc(N)n2)cc1,83*,51%,35*,0%
